Laboratory results as given in PubChem BioAssay (NCI).
The panel holds about 83,000 compounds, 20% with a hit somewhere; the sample as a whole holds those more often.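 The test compound was applied at a single concentration to cells in 96-well plates for 48 hours, and percent growth was recorded.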 The source made the active and inactive calls. How the source made its calls: active means growth percent below 10; inactive means the rest.

Each compound was assayed on HL-60(TB) leukemia (assay: NCI-60 one-dose screen, 48 h (100 = growth as untreated, 0 = no growth, -100 = all killed)). Settings: 10 µM unless noted.

Compound | growth
Cc1ccc(C2CC(c3ccc(Nc4nc(NCCO)nc(Nc5ccc(Cl)cc5)n4)cc3)=NN2c2cc(Cl)cc(Cl)c2)cc1 (stereo not given) | 100% (inactive)
COCCOCCOCc1n(Cc2ccc3ccccc3c2)c2ccccc2[n+]1Cc1ccc2ccccc2c1 | -53.5% (active)
NC(CC(=O)O)C(=O)OCc1ccccc1 (stereo not given) | 101% (inactive)
c1cc2[nH]ncc2cc1-c1nc2ccc3[nH]ncc3c2c2c1CCC2 | -4.44% (active)
N#CC(C#N)N=Nc1ccc(Cl)cc1Cl | 53% (inactive)
O=C(/C=C/C12c3ccccc3C(c3ccccc31)C1C(=O)NC(=O)C12)c1cccs1 (stereo not given) | 6.95% (active)
CCCCCCOc1ccc(C(=N)N(CCCC)CCCC)c2ccccc12 | -49.6% (active)
O=C(O)c1cc2ccccc2s1 | 112% (inactive)
O=C(CN1C(=O)NC(c2ccccc2)(c2ccccc2)C1=O)c1ccc(N2CCCC2)cc1 | 85.5% (inactive)
CN(CCc1ccccc1)C(=S)N(C(=O)c1ccc([N+](=O)[O-])cc1)c1ccc(Cl)cc1 | 45% (inactive)
CN=C1C=CC(=C(c2ccc(N(C)C)cc2)c2ccc(N(C)C)cc2)C=C1 | -1.23% (active)
COc1ccc(C(=O)c2cc(OC)c(OC)c(OC)c2)cc1O | -29.1% (active)
Cc1ccc2nc(NC(=O)CSc3nc(Cl)c(C#N)c(-c4ccccc4)n3)sc2c1 | 94.9% (inactive)
Clc1cccc(C2Cc3cnccc3-c3[nH]c4ccncc4c32)c1 (stereo not given) | 25.3% (inactive)
CCCCc1ccc(C(O)(CCN2CC3CCC(CC3)C2)c2ccccc2)cc1 (stereo not given) | 84.5% (inactive)
O=C(c1ccccc1)N(C(=O)c1ccccc1)N1CCCC1 | 120% (inactive)
COc1cc(Cn2cc3c(c2)-c2onc(CO)c2CC3)cc(OC)c1OC | 77.5% (inactive)
Cn1c(COC(=O)NCCc2ccccn2)nc2c(N3CCOCC3)nc(Cl)nc21 | -36.9% (active)
COC(=O)c1cc(Cl)cc([N+](=O)[O-])c1O | 18.8% (inactive)
COc1cc(OC)c(/C=C/S(=O)(=O)Cc2cnc(OC)c(N)c2)c(OC)c1 | -39.5% (active)

Compound | growth
CC1=NC2=Nn3c(c4cnn(-c5ccccc5)c4n/c3=N\N)NN2C(c2ccccc2)=C1 | 106% (inactive)
CCCCC(=O)N(c1ccc(Nc2c3ccccc3nc3cc([N+](=O)[O-])ccc23)cc1)S(C)(=O)=O | 68.3% (inactive)
S=c1[nH]nc(-c2cc3ccc2CCc2ccc(cc2)CC3)n1-c1ccccc1 | 89.7% (inactive)
FCc1nc2nc(Cl)c(Cl)nc2[nH]1 | 102% (inactive)
CN(C)c1ccc(Cc2cc(-c3ccccc3)nn(C/C(=N/O)c3ccccc3)c2=O)cc1 | 54.3% (inactive)
CCOC(=O)/C=C1\S/C(=N\Nc2ccc([N+](=O)[O-])cc2[N+](=O)[O-])N(Cc2ccccc2)C1=O | 76.3% (inactive)
Cc1cc2c(c(C)n1)CN(C(=O)Nc1nc(-c3cncs3)ccc1N)C2 | 139% (inactive)
OC1(c2ccc(Cl)c(C(F)(F)F)c2)CCN(CCCC(c2ccc(F)cc2)c2ccc(F)cc2)CC1 | -49.6% (active)
N#C/C(=C\c1ccc(Br)cc1)n1nnc2cc(F)c(F)cc21 | -16.2% (active)
COc1ccc2nc3ccccc3c(NCc3ccc(Cl)cc3)c2c1 | -64.5% (active)
CS(=O)(=O)Nc1ccc(Nc2c3ccccc3nc3cc(N)ccc23)cc1 | 5.48% (active)
COc1cc(-c2cc(-c3nc4cc(Cl)c(Cl)cc4[nH]3)[nH]n2)cc(OC)c1OC | 14.2% (inactive)
NS(=O)(=O)c1ccc(CCN=C=S)cc1 | -2.31% (active)
C=C(C=O)C1CCC2(C(=O)O)CCC3(C)C(CCC4C5(C)CCC(O)C(C)(C)C5CCC43C)C12 (stereo not given) | 6.38% (active)
Clc1ccc2c(Nc3ccc4oc(NCCN5CCCC5)nc4c3)ccnc2c1 | 72.3% (inactive)
COC(=O)C[C@@H]1CC=CC(=O)/C1=C(O)/C=C/c1ccccc1 | -10.7% (active)
CC(=O)c1ccc2c(c1)C1C=CCC1[C@H](c1cc3c(cc1Br)OCO3)N2 (stereo not given in full) | -45.3% (active)
CCC(C)Nc1ccc(NC(C)CC)cc1 (stereo not given) | 57.5% (inactive)
CCS/C(Nc1ccccc1)=C(\C#N)C(=O)Nc1ccc(OC)cc1 | -15.6% (active)
CCCCCCCCNC(C)C(O)c1ccc(SC(C)C)cc1 (stereo not given) | -70.1% (active)
